Data on 40 compounds can be found in the supplement of paper PMC8253809.

This assay relates to HNSC. The assay can be described thus: growth inhibition (% activity, log2 RLU normalised to DMSO / staurosporine); higher = more growth inhibition. To be noted: 33 µM. A digest of the protocol:
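pHGG cell lines and H9-derived neural stem cells were grown on Geltrex-coated 384-well plates. Approved drugs were added by pin tool at a single final concentration of about 33 μM, in triplicate, for 7 days at 37 °C, 5% CO2. CellTiter-Glo luminescence was log2-transformed and normalised per plate to % activity between solvent and positive control wells. The growth-inhibition value is the median over replicates.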
`C[C@]12C=CC(=O)C=C1CC[C@H]1[C@@H]3C[C@@H](O)[C@](O)(C(=O)CO)[C@@]3(C)C[C@H](O)[C@@]12F`: the growth inhibition is -1.58%. Turning to `NCCC(O)(P(=O)(O)O)P(=O)(O)O`, the growth inhibition came to 2.52%. As for `CCC[C@@H]1C[C@@H](C(=O)N[C@@H]([C@H]2O[C@H](SC)[C@H](OP(=O)(O)O)[C@@H](O)[C@H]2O)[C@H](C)Cl)N(C)C1`, the figure is 3.42%; as for `CC(C)[C@H](N)C(=O)OCC(CO)OCn1cnc2c(=O)[nH]c(N)nc21` (stereo not given in full), 0.0503%; as for `Nc1ccc(S(=O)(=O)Nc2ccccn2)cc1`, 0.764%. Regarding `CCCCCCCCCCCCCCCCO`, the growth inhibition was determined as 11.6%.

With `CC(CN(C)C)CN1c2ccccc2CCc2ccccc21` (stereo not given), the growth inhibition worked out at 3.02%. As for `NCCCC[C@H](N[C@@H](CCc1ccccc1)C(=O)O)C(=O)N1CCC[C@H]1C(=O)O`, the growth inhibition is -1.56%. As for `CC(N)C12CC3CC(CC(C3)C1)C2` (stereo not given), the figure is 1.01%; as for `CCCCCN(C)CCC(O)(P(=O)(O)O)P(=O)(O)O`, 5.06%; as for `CSc1ccc2c(c1)N(CCC1CCCCN1C)c1ccccc1S2` (stereo not given), 7.39%. Consider `CN/C(=N\CCSCc1nc[nH]c1C)NC#N`, for which the growth inhibition stood at 0.707%. For the compound `CN[C@@H]1[C@H](O[C@H]2[C@H](O[C@H]3[C@H](O)[C@@H](O)[C@H](N=C(N)N)[C@@H](O)[C@@H]3N=C(N)N)O[C@@H](C)[C@]2(O)C=O)O[C@@H](CO)[C@H](O)[C@H]1O`, the growth inhibition is -0.954%.

Consider `COc1cc2c(cc1O)CC[C@@H]1[C@@H]2CC[C@]2(C)[C@@H](O)CC[C@@H]12`, for which the growth inhibition amounted to 53.5%. As for `CC(C)C[C@H](NC(=O)[C@H](O)[C@H](N)Cc1ccccc1)C(=O)O`, the figure is 0.429%; as for `CC=CC1=C(C(=O)O)N2C(=O)[C@@H](NC(=O)[C@H](N)c3ccc(O)cc3)[C@H]2SC1`, -1.83%.

Take `Cc1cc2c(s1)Nc1ccccc1N=C2N1CCN(C)CC1`: the growth inhibition amounted to 3.31%.

On to `OC(Cn1cncn1)(Cn1cncn1)c1ccc(F)cc1F`, for which the growth inhibition was found to be 1.54%.

For `CC(C)C[C@H](NC(=O)[C@H](Cc1ccccc1)NC(=O)c1cnccn1)B(O)O`, the growth inhibition is 64.2%. `Clc1ccccc1CN1CCc2sccc2C1`: the growth inhibition came out at 1.29%. Regarding `CNC(CC(C)C)C(=O)NC1C(=O)NC(CC(N)=O)C(=O)NC2C(=O)NC3C(=O)NC(C(=O)NC(C(=O)O)c4cc(O)cc(O)c4-c4cc3ccc4O)C(O)c3ccc(c(Cl)c3)Oc3cc2cc(c3OC2OC(CO)C(O)C(O)C2OC2CC(C)(N)C(O)C(C)O2)Oc2ccc(cc2Cl)C1O` (stereo not given), the growth inhibition is -0.899%.

For the compound `Nc1ccc(S(=O)(=O)Nc2ncccn2)cc1`, the growth inhibition turned out to be 1.26%. Turning to `COC1=C(OC)C(=O)C(CCCCCCCCCCO)=C(C)C1=O`, the growth inhibition was determined as 5.4%.

As for `C=C[C@H]1CN2CC[C@H]1C[C@H]2[C@H](O)c1ccnc2ccc(OC)cc12`, the growth inhibition was determined as 2.99%. Turning to `COC(=O)C1=C(C#N)NC(C)=C(C(=O)OC(C)C)C1c1cccc([N+](=O)[O-])c1` (stereo not given), the growth inhibition was 5%. In the case of `CS(=O)(=O)c1ccc(C(=O)Nc2ccc(Cl)c(-c3ccccn3)c2)c(Cl)c1`, the growth inhibition was 4.02%.

Consider `N=C(N=C(N)N)N1CCOCC1`, for which the growth inhibition was 0.723%.

With `CCOC(=O)c1c(CSc2ccccc2)n(C)c2cc(Br)c(O)c(CN(C)C)c12`, the growth inhibition is 53.4%. Consider `CCC[C@H](N[C@@H](C)C(=O)N1[C@H](C(=O)O)C[C@@H]2CCCC[C@@H]21)C(=O)OCC`, for which the growth inhibition turned out to be 0.292%.

Consider `CC(=O)OCC(=O)[C@@]12N=C(C)O[C@@H]1C[C@H]1[C@@H]3CCC4=CC(=O)C=C[C@]4(C)[C@H]3[C@@H](O)C[C@@]12C`, for which the growth inhibition was determined as 1.26%. For the compound `CCCNC(C)C(=O)Nc1c(C)csc1C(=O)OC` (stereo not given), the growth inhibition is 5.64%.

On to `Clc1ccc(C(Cn2ccnc2)OCc2csc3c(Cl)cccc23)c(Cl)c1` (stereo not given), for which the growth inhibition came to 10.7%.

In the case of `COc1ccccc1OCCNCC(O)COc1cccc2[nH]c3ccccc3c12` (stereo not given), the growth inhibition was 7.57%. Then `O=C1O[C@H]([C@@H](O)CO)C([O-])=C1O.[Na+]`, with 6.78%; and `CC(C)NCC(O)c1ccc(NS(C)(=O)=O)cc1` (stereo not given), with 9.65%; and `Cn1nnc2c(C(N)=O)ncn2c1=O`, with 9.79%.

With `O=C(Nc1cccc2c(=O)cc(-c3nnn[nH]3)oc12)c1ccc(OCCCCc2ccccc2)cc1`, the growth inhibition was found to be 52.4%. Turning to `CN1CCC(=C2c3ccccc3CCc3sccc32)CC1`, the growth inhibition was 1.57%. On to `Clc1ccc(CCC(Cn2ccnc2)Sc2c(Cl)cccc2Cl)cc1` (stereo not given), for which the growth inhibition stood at 10.2%. For `COC(=O)[C@@H]1CC2=CC(=O)CC[C@]2(C)[C@@]23O[C@@H]2C[C@@]2(C)[C@@H](CC[C@@]24CCC(=O)O4)[C@H]13`, the growth inhibition is -0.69%.
